Results published in PubChem BioAssay (EPA / NIEHS).
Active and inactive are the calls of the source. Rule for the calls: active = hit-call score of the fitted dose curve at least 0.9, where 1 is the maximum; inactive = score below 0.9.

What was measured:
Settings in all cases: mRNA level, 48 h; actives raise or lower the signal
[1] = read-out: Bcl-2 (BAX) gene, BAX (gene 581); assay: LTEA_HepaRG_BAX: Life Technologies and Expression Analysis (LTEA) Assay for Bcl-2 (BAX) gene using HepaRG (AID 2283470)
In short: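 Cells were thawed, plated for 48 h, moved to serum-free induction medium and dosed for 48 h (highest concentration 100 uM, half-log steps, 0.5% DMSO). Total RNA was then analysed for BAX expression by qRT-PCR.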

[2] = read-out: adenosine kinase (ADK) gene, ADK (gene 132); assay: LTEA_HepaRG_ADK: Life Technologies and Expression Analysis (LTEA) Assay for adenosine kinase (ADK) gene using HepaRG (AID 2283471)
In short: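 Following 48 h exposure of HepaRG cells in 0.5% DMSO (top concentration 100 uM, duplicate wells), ADK mRNA induction or suppression was measured by qRT-PCR, normalised to ACTB/GAPDH/POLR2A, and fitted bidirectionally relative to vehicle.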

[3] = read-out: Alpha-fetoprotein (AFP) gene, AFP (gene 174); assay: LTEA_HepaRG_AFP: Life Technologies and Expression Analysis (LTEA) Assay for Alpha-fetoprotein (AFP) gene using HepaRG (AID 2283472)
In short: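 Chemicals were tested on differentiated HepaRG cells for 48 hours at eight concentrations up to 100 uM, with 0.5% DMSO as vehicle. AFP expression was then quantified by qRT-PCR and analyzed for gain or loss relative to DMSO.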

BCL2L11 (gene 10018) = assay: LTEA_HepaRG_BCL2L11: Life Technologies and Expression Analysis (LTEA) Assay for Bcl-2 (BCL2L11) gene using HepaRG (AID 2283473)
In short: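 Differentiated human HepaRG cells in serum-free induction medium were exposed in duplicate for 48 h to eight concentrations (top 100 uM, half-log steps, 0.5% DMSO). BCL2L11 mRNA was quantified by TaqMan qRT-PCR, normalized to ACTB/GAPDH/POLR2A, bidirectional fit versus DMSO.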

[4] = read-out: Apolipoprotein A-V (APOA5) gene, APOA5 (gene 116519); assay: LTEA_HepaRG_APOA5: Life Technologies and Expression Analysis (LTEA) Assay for Apolipoprotein A-V (APOA5) gene using HepaRG (AID 2283474)
In short: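 Differentiated human HepaRG cells were exposed in duplicate for 48 h to eight half-log concentrations from 100 uM in 0.5% DMSO. APOA5 mRNA was quantified by TaqMan qRT-PCR, normalized to ACTB, GAPDH and POLR2A, and fitted bidirectionally against DMSO.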

[5] = read-out: Bcl-2 (BID) gene, BID (gene 637); assay: LTEA_HepaRG_BID: Life Technologies and Expression Analysis (LTEA) Assay for Bcl-2 (BID) gene using HepaRG (AID 2283476)
In short: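 Cells are plated, cultured 48 h, switched to serum-free induction medium, then dosed 48 h (100 uM top, half-log steps, 0.5% DMSO). RNA is isolated and BID expression read by qRT-PCR.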

Caspase-3 (Homo sapiens) = Caspase-3 (Homo sapiens) (UniProt P42574); assay: LTEA_HepaRG_CASP3: Life Technologies and Expression Analysis (LTEA) Assay for cysteine-aspartic acid protease (CASP3) using HepaRG (AID 2283477)
In short: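 Differentiated human HepaRG cells in serum-free induction medium were exposed 48 h to 8-point half-log concentrations from 100 uM (0.5% DMSO vehicle). CASP3 mRNA was measured by qRT-PCR, normalised to ACTB, GAPDH and POLR2A, with bidirectional fitting against DMSO.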

[6] = read-out: Cytochrome P450 (CYP24A1), CYP24A1 (gene 1591); assay: LTEA_HepaRG_CYP24A1: Life Technologies and Expression Analysis (LTEA) Assay for Cytochrome P450 (CYP24A1) using HepaRG (AID 2283478)
In short: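 Differentiated HepaRG cells, pre-cultured 48 h, were exposed in duplicate for 48 h in serum-free induction medium to 8 half-log concentrations (top 100 uM, 0.5% DMSO). CYP24A1 mRNA was quantified by TaqMan qRT-PCR, normalized to ACTB/GAPDH/POLR2A, fitted bidirectionally versus DMSO.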

[7] = read-out: Cytochrome P450 (CYP1A2), CYP1A2 (gene 1544); assay: LTEA_HepaRG_CYP1A2: Life Technologies and Expression Analysis (LTEA) Assay for Cytochrome P450 (CYP1A2) using HepaRG (AID 2283479)
In short: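 Differentiated human HepaRG cells in serum-free induction medium were exposed in duplicate for 48 h to 8-point half-log concentrations up to 100 uM in 0.5% DMSO. CYP1A2 mRNA measured by qRT-PCR, normalized to ACTB, GAPDH, POLR2A; bidirectional fit vs DMSO.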

[8] = read-out: cysteine-aspartic acid protease (CASP8), CASP8 (gene 841); assay: LTEA_HepaRG_CASP8: Life Technologies and Expression Analysis (LTEA) Assay for cysteine-aspartic acid protease (CASP8) using HepaRG (AID 2283480)
In short: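 Concentration-response in duplicate up to 100 uM (half-log steps, 0.5% DMSO) on differentiated HepaRG cultures for 48 h. Expression change of CASP8 mRNA is determined by TaqMan qRT-PCR with housekeeping-gene normalization.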

[9] = read-out: Cytochrome P450 (CYP2B6), CYP2B6 (gene 1555); assay: LTEA_HepaRG_CYP2B6: Life Technologies and Expression Analysis (LTEA) Assay for Cytochrome P450 (CYP2B6) using HepaRG (AID 2283481)
In short: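 Differentiated HepaRG cells, serum-free induction medium, exposed 48 h in duplicate to 8-point half-log concentrations from 100 uM in 0.5% DMSO. CYP2B6 mRNA by qRT-PCR, normalized to ACTB, GAPDH, POLR2A; bidirectional fit versus DMSO.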

[10] = read-out: Cytochrome P450 2C19 (Homo sapiens) (UniProt P33261); assay: LTEA_HepaRG_CYP2C19: Life Technologies and Expression Analysis (LTEA) Assay for CYP2C19 using HepaRG (AID 2283482)
In short: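 Differentiated human HepaRG cells were exposed for 48 h in serum-free induction medium to 8 concentrations (top 100 uM, half-log steps, 0.5% DMSO). CYP2C19 mRNA was measured by qRT-PCR, normalized to ACTB/GAPDH/POLR2A, and fitted bidirectionally against DMSO.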

CYP2C9 (gene 1559) = assay: LTEA_HepaRG_CYP2C9: Life Technologies and Expression Analysis (LTEA) Assay for CYP2C9 using HepaRG (AID 2283484)
In short: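 Eight-point concentration-response (highest 100 uM, half-log dilutions) in HepaRG cells for 48 h; CYP2C9 expression by qRT-PCR normalized to ACTB, GAPDH, POLR2A. Bidirectional fit, DMSO baseline.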

CYP2E1 (gene 1571) = assay: LTEA_HepaRG_CYP2E1: Life Technologies and Expression Analysis (LTEA) Assay for CYP2E1 using HepaRG (AID 2283485)
In short: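 Readout is qRT-PCR of CYP2E1 mRNA, normalized to three housekeeping genes and fitted bidirectionally against 0.5% DMSO. HepaRG cells were dosed 48 h at eight concentrations, highest 100 uM with half-log dilutions.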

CYP4A11 (gene 1579) = assay: LTEA_HepaRG_CYP4A11: Life Technologies and Expression Analysis (LTEA) Assay for CYP4A11 using HepaRG (AID 2283486)
In short: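 Differentiated HepaRG cells, serum-free induction medium, exposed 48 h in duplicate to 8-point half-log series from 100 uM in 0.5% DMSO. CYP4A11 mRNA measured by qRT-PCR, normalized to ACTB, GAPDH, POLR2A; bidirectional fit versus DMSO.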

[11] = read-out: DNA damage-inducible transcript 3 (DDIT3), DDIT3 (gene 1649); assay: LTEA_HepaRG_DDIT3: Life Technologies and Expression Analysis (LTEA) Assay for DNA damage-inducible transcript 3 (DDIT3) using HepaRG (AID 2283488)
In short: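 Cells are human HepaRG liver cells treated for 48 h with eight half-log concentrations up to 100 uM in 0.5% DMSO. Transcript levels come from qRT-PCR normalized to three housekeeping genes, with activity fitted in both directions relative to vehicle.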

[12] = read-out: Pro-epidermal growth factor (Homo sapiens) (UniProt P01133); assay: LTEA_HepaRG_EGF: Life Technologies and Expression Analysis (LTEA) Assay for Epidermal growth factor (EGF) using HepaRG (AID 2283489)
In short: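 Differentiated human HepaRG cells, plated 48 h then switched to serum-free induction medium, were exposed for 48 h to test chemicals (8-point half-log series, top 100 uM, 0.5% DMSO). EGF mRNA was quantified by qRT-PCR, normalized to ACTB, GAPDH, POLR2A.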

CYP2C8 (gene 1558) = assay: LTEA_HepaRG_CYP2C8: Life Technologies and Expression Analysis (LTEA) Assay for CYP2C8 using HepaRG (AID 2283483)
In short: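 This is a transcriptional endpoint in HepaRG cultures: 48 h exposure, highest concentration 100 uM. CYP2C8 mRNA is quantified by TaqMan qRT-PCR.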

[13] = read-out: Cytochrome P450 3A4 (Homo sapiens) (UniProt P08684); assay: LTEA_HepaRG_CYP3A4: Life Technologies and Expression Analysis (LTEA) Assay for CYP3A4 using HepaRG (AID 2283487)
In short: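 In a human hepatic line (HepaRG), duplicate wells were treated 48 h with up to 100 uM chemical in half-log dilutions. Endpoint: CYP3A4 mRNA induction or loss relative to 0.5% DMSO vehicle, by qRT-PCR.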

[14] = read-out: Apoptosis regulator Bcl-2 (Homo sapiens) (UniProt P10415); assay: LTEA_HepaRG_BCL2: Life Technologies and Expression Analysis (LTEA) Assay for Bcl-2 gene using HepaRG (AID 2283475)
In short: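 Plated human HepaRG cells are exposed to test chemicals for 48 h across eight concentrations from 100 uM downward in half-log steps (0.5% DMSO). BCL2 expression is then measured by qRT-PCR with housekeeping normalisation and fitted bidirectionally against vehicle.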

Measured: AC50

Cytochrome P450 2C19 (Homo sapiens), sequence (P33261 whole entry, looked up): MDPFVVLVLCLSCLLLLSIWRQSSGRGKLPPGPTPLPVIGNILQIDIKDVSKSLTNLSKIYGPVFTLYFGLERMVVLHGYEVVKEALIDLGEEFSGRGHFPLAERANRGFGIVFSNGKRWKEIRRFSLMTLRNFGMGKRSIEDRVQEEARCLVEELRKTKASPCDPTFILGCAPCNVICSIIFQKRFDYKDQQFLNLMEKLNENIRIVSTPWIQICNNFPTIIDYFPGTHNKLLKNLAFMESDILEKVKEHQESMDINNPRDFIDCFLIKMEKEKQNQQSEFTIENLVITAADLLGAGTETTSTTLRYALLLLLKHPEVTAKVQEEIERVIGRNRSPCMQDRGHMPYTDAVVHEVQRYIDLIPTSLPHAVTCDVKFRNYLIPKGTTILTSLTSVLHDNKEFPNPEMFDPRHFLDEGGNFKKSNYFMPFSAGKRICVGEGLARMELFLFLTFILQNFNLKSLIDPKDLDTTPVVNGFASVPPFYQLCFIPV
Cytochrome P450 3A4 (Homo sapiens), sequence (P08684 whole entry, looked up): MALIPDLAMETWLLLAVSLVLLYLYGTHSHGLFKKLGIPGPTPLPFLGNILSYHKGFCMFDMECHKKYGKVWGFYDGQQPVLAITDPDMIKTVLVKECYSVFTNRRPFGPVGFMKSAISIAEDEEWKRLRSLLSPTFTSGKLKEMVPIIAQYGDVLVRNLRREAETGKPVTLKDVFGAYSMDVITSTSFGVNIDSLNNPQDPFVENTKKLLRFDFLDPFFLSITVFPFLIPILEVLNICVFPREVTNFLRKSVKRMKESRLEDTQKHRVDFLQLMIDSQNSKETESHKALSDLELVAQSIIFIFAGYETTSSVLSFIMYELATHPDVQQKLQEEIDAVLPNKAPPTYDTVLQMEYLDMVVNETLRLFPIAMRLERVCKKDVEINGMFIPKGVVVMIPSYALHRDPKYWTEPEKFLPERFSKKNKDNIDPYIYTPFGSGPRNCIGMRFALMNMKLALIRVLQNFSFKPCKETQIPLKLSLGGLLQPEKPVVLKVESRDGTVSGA
Caspase-3 (Homo sapiens), sequence (P42574 whole entry, looked up): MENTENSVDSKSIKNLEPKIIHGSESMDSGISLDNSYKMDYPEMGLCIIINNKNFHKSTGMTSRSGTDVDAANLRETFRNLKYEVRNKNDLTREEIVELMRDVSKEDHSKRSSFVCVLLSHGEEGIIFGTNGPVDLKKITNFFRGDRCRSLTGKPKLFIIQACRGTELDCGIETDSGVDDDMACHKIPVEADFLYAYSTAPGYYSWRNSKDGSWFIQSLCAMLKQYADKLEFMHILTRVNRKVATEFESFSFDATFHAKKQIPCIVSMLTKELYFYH
Apoptosis regulator Bcl-2 (Homo sapiens), sequence (P10415 whole entry, looked up): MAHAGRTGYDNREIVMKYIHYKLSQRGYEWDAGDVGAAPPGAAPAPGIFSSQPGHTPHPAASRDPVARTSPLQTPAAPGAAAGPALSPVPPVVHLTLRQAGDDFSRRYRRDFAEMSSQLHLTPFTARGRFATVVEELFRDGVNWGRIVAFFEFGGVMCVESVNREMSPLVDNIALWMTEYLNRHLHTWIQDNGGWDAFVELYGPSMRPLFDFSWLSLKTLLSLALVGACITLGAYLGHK

CC1(C)CCC(=Cc2ccc(Cl)cc2)C1(O)Cn1cncn1 (stereo not drawn)
active: [4] 49.8 µM | [7] 23.3 µM | [9] 2.72 µM | [10] 5.03 µM | CYP2E1 (gene 1571) 27.1 µM | CYP4A11 (gene 1579) 27.8 µM
not listed: CYP2C8 (gene 1558) | [13] | [14]
inactive: all other assays above

CC(C)Oc1cccc(NC(=O)c2ccccc2C(F)(F)F)c1
active: [7] 80 µM | [9] 33 µM | [10] 40.2 µM | CYP2E1 (gene 1571) 84.4 µM
not listed: CYP2C8 (gene 1558) | [13] | [14]
inactive: all other assays above

N#Cc1c(Cl)cccc1Cl
active: [9] 12.1 µM
not listed: [14]
inactive: all other assays above

CCCCC(O)(Cn1cncn1)c1ccc(Cl)cc1Cl (stereo not drawn)
active: [1] 74.6 µM | [3] 68.4 µM | [4] 65.6 µM | [7] 87.4 µM | [9] 80.1 µM | [10] 83.2 µM | CYP2C8 (gene 1558) 78.5 µM | CYP2C9 (gene 1559) 73.8 µM | CYP2E1 (gene 1571) 46.4 µM | CYP4A11 (gene 1579) 59 µM | [13] 85.6 µM | [11] 77.4 µM
inactive: [2] | BCL2L11 (gene 10018) | [5] | Caspase-3 (Homo sapiens) | [6] | [8] | [12]

CCC(C)n1c(=O)[nH]c(C)c(Br)c1=O (stereo not drawn)
active: [3] 35.5 µM | BCL2L11 (gene 10018) 20.7 µM | [7] 8.92 µM | [9] 1.19 µM | CYP2E1 (gene 1571) 20.6 µM | CYP4A11 (gene 1579) 13.5 µM
not listed: [11] | CYP2C8 (gene 1558) | [14]
inactive: all other assays above

CCOc1nc(C(Cl)(Cl)Cl)ns1
active: [1] 1.39 µM | [2] 1.06 µM | [3] 1.77 µM | BCL2L11 (gene 10018) 0.862 µM | [14] 1.51 µM | [5] 1.33 µM | Caspase-3 (Homo sapiens) 1.05 µM | [6] 1.93 µM | [7] 0.939 µM | [8] 1.08 µM | [9] 1.28 µM | [10] 14.9 µM | CYP4A11 (gene 1579) 1.12 µM | [11] 1.61 µM
inactive: CYP2C9 (gene 1559) | CYP2E1 (gene 1571) | [13]

COc1cc(Cl)c(OC)cc1Cl
active: [7] 50 µM | [9] 1.23 µM
not listed: [4] | [6] | [10]
inactive: all other assays above
